Screening data: PubChem, Broad Institute
Most compounds without a hit are left out; they make up all but 6.8% or so of the library.
Pf Dd2 inh = P. falciparum Dd2 growth inhibition | SYBR Green, 72 h; hits give low values | activity change, % at 10 µM | actives 2.3% (n = 94,000) | AID 1159554; in the data active = activity change below about -80%
T cruzi growth = blocks T. cruzi growth in NIH3T3 culture; T. cruzi beta-gal in NIH3T3, GalScreen luminescence, 90 h; inhibition, % at 8.34 µM; actives 5.9% (n = 77,000);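 active = mean inhibition above about 93%, with at least 55% of replicates each passing it, limit read from the data, passing the limit was not always enough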
C diff growth = C. difficile growth inhibition; Clostridium difficile clinical isolate growth, OD600, 24 h; hits give low values; growth activity, negative = inhibition, % at 16 µg/mL (by protocol); actives 0.25% (n = 86,000);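 active = mean growth activity at or below -80% and every replicate also at or below -80%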;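 note: 0% = DMSO wells and -100% = levofloxacin 16 µg/mL wells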
* = called active by the depositor; x = not tested or not shown; ! = not confirmed by another sample.

SMILES	Pf Dd2 inh	T cruzi growth	C diff growth
CC(C)C#Cc1ccc2c(c1)O[C@H](CN(C)S(C)(=O)=O)[C@H](C)CN([C@@H](C)CO)S2(=O)=O	4	52	-7
Cc1cccc(-c2ccc([C@@H]3[C@@H](CO)N4CCCCN(CCC(F)(F)F)C[C@@H]34)cc2)c1	-22	93	24
COc1ccc(S(=O)(=O)N(C)C[C@@H]2OCCCC[C@@H](C)Oc3ccc(NC(=O)Nc4ccc(C(F)(F)F)cc4)cc3C(=O)N([C@H](C)CO)C[C@@H]2C)cc1	-84*	59	7
C/C=C/c1ccc(C2[C@H]3CNC[C@@H]2N3Cc2cc(F)ccc2F)cc1 (stereo partly specified)	-84*!	x	33
C[C@@H]1CN([C@H](C)CO)C(=O)c2c(c3ccccc3n2C)-c2ccccc2CO[C@@H]1CN(C)Cc1cccc(C(F)(F)F)c1	-87*	x	23
COCc1cn([C@@H]2C[C@@H]3O[C@@H](CO)CC[C@@H]3O[C@@H]2CCc2ccc(-c3ccc(OC)cc3)cc2)nn1	-84*	x	-8
Cc1noc(C)c1S(=O)(=O)N(C)C[C@H]1Oc2ccc(NC(=O)NC(C)C)cc2CC(=O)N([C@@H](C)CO)C[C@@H]1C	2	23	-3
C[C@H](CO)N1C[C@H](C)[C@@H](CN(C)C(=O)Nc2ccc(C(F)(F)F)cc2)OCCCC[C@H](C)Oc2ccc(NC(=O)Nc3ccc4c(c3)OCO4)cc2C1=O	-38	119*	4
C[C@H]1CN([C@@H](C)CO)C(=O)c2cccc(NC(=O)c3ccncc3)c2O[C@@H]1CN(C)CC1CCCCC1	-36	81	7
C[C@H](CO)N1C[C@H](C)[C@@H](CN(C)Cc2ccc(C(=O)O)cc2)OCCCC[C@H](C)Oc2ccc(NC(=O)c3ccncc3)cc2C1=O	66	55	-7
C[C@H]1CN([C@@H](C)CO)C(=O)c2cccc(NC(=O)c3ccncc3)c2O[C@H]1CN(C)Cc1ccc(-c2ccccc2)cc1	-38	107	0
C[C@@H]1CCCCO[C@H](CN(C)Cc2ccc(Cl)c(Cl)c2)[C@@H](C)CN([C@H](C)CO)C(=O)c2cc(NC(=O)Nc3ccccc3)ccc2O1	2	90	9
C[C@H]1CCCCO[C@@H](CN(C)C(=O)CCC(F)(F)F)[C@@H](C)CN([C@@H](C)CO)C(=O)c2cc(NS(=O)(=O)c3ccc(F)cc3)ccc2O1	-47	x	-4
CCCC(=O)N1CCC2(CC1)CN(Cc1ccccc1F)[C@@H](CO)c1c2c2ccc(OC)cc2n1C	-83*	x	5
COc1ccc(C#Cc2ccc3c(c2)O[C@@H](CN(C)C)[C@H](C)CN([C@H](C)CO)S3(=O)=O)cc1	-37	87	8
C[C@@H]1CN([C@@H](C)CO)C(=O)c2cccc(NS(C)(=O)=O)c2O[C@@H]1CN(C)S(=O)(=O)c1ccc(Cl)cc1	-47	17	4
C/C=C/c1ccc([C@@H]2[C@H](C#N)N(C(=O)c3cccnc3)[C@H]2CO)cc1	1	56	6
COc1ccccc1-c1ccc([C@@H]2[C@@H](C#N)N(C(=O)CN(C)C)[C@H]2CO)cc1	1	58	0
O=C(c1cccnc1)N1CC(=O)N2[C@H](CO)[C@H](c3ccc(-c4ccccc4F)cc3)[C@H]2C1	-53	x	-6
O=C(c1ccc(F)cc1)N1CCCCN2[C@@H](CO)[C@@H](c3ccc(-c4ccccc4)cc3)[C@@H]2C1	-24	66	34
C/C=C/c1ccc2c(c1)O[C@H](CN(C)Cc1ccccc1)[C@@H](C)CN([C@H](C)CO)S2(=O)=O	-26	86	7
CO[C@H]1CN(C)C(=O)c2cc(NC(=O)Nc3cccc(F)c3)ccc2OC[C@H](C)N(C)C[C@@H]1C	-40	-56	2
CCCNC[C@@H]1[C@@H](c2ccc(C3=CCCC3)cc2)[C@@H](CO)N1C(=O)C1CCCC1	-92*	x	-10
C[C@@H]1CN([C@H](C)CO)C(=O)c2cc(NC(=O)C3CCCCC3)ccc2O[C@@H](C)CCCCO[C@H]1CN(C)Cc1ccc(Cl)c(Cl)c1	-90*	89	12
C[C@@H]1CCCCO[C@H](CN(C)C(=O)Nc2ccc3c(c2)OCO3)[C@H](C)CN([C@@H](C)CO)C(=O)c2cc(NC(=O)Nc3ccccc3)ccc2O1	-47	46	6
SMILES	Pf Dd2 inh	T cruzi growth	C diff growth
C[C@@H]1CN([C@@H](C)CO)C(=O)c2ccccc2-c2ccccc2CO[C@H]1CN(C)C(=O)Cc1ccccc1	1	90	-8
Fc1cccc(CN2C[C@@H]3N[C@H](C2)[C@@H]3c2ccc(-c3cccc(F)c3)cc2)c1	-62	x	-94*
O=C(C[C@@H]1C=C[C@@H](NC(=O)Nc2ccccc2)[C@@H](CO)O1)NCc1cccc(F)c1	-5	-16	4
Cc1ccc(S(=O)(=O)N(C)C[C@H]2OCCCC[C@H](C)Oc3ccc(NS(=O)(=O)c4ccccc4)cc3C(=O)N([C@H](C)CO)C[C@@H]2C)cc1	-56	99	4
C[C@@H]1CN([C@@H](C)CO)C(=O)c2c(c3ccccc3n2C)-c2ccccc2CO[C@H]1CN(C)Cc1ccc2c(c1)OCO2	-83*	x	3
COc1ccccc1-c1cnc2c(c1)C(=O)N([C@H](C)CO)C[C@H](C)[C@H](CN(C)Cc1cccc(F)c1)O2	-12	56	12
C[C@@H]1CCCCO[C@H](CN(C)C(=O)Cc2ccccc2)[C@H](C)CN([C@H](C)CO)C(=O)c2cc(N(C)C)ccc2O1	x	8	-1
COc1ccc2c3c(n(C)c2c1)[C@@H](CO)N(Cc1cc(F)ccc1F)CC31CCN(C(=O)C2CC2)CC1	-81*	x	4
OC[C@H]1[C@H](c2ccc(C#CC3(O)CCCC3)cc2)[C@H]2CN(Cc3cccnc3)CCCCN21	-4	85	-5
Cc1ccccc1-c1ccc(C2[C@@H]3CN(S(=O)(=O)c4ccccc4C)C[C@H]2N3)cc1 (stereo partly specified)	-28	x	-98*!
C[C@H](CO)N1C[C@H](C)[C@@H](CN(C)S(=O)(=O)c2cccs2)Oc2ccc(NC(=O)CCCN(C)C)cc2CC1=O	-5	19	6
CC(C)NC(=O)N1[C@H](CO)[C@@H](c2ccccc2)C12CN(Cc1ccc(Cl)cc1)C2	-88*	x	5
COc1ccc(NC(=O)Nc2ccc3c(c2)C(=O)N([C@H](C)CO)C[C@@H](C)[C@H](CN(C)S(=O)(=O)c2ccc(F)cc2)OCCCC[C@@H](C)O3)cc1	-82*	118	1
COc1ccc2c3c(n(C)c2c1)[C@H](CO)N(Cc1cccc(Cl)c1)CC31CN(C(C)=O)C1	-15	x	21
C[C@@H]1CN([C@H](C)CO)C(=O)c2c(c3ccccc3n2C)-c2ccccc2CO[C@@H]1CN(C)C(=O)[C@H](C)c1ccccc1	-91*	x	-9
C/C=C/c1ccc([C@H]2[C@H]3CN(C(=O)c4ccccc4)CC(=O)N3[C@H]2CO)cc1	3	x	-2
C[C@@H]1CN([C@@H](C)CO)S(=O)(=O)c2ccc(/C=C/c3ccccc3)cc2O[C@H]1CN(C)Cc1ccc(C(=O)O)cc1	-43	84	-97*
CS(=O)(=O)N1C[C@@H](O)COC[C@@H]2O[C@H](CC(=O)NCc3ccccc3)CC[C@H]21	4	66	16
OC[C@@H]1Nc2ccc(-c3cccc(F)c3)cc2[C@@H]2[C@H]1CCN2Cc1ccc(F)cc1	-81*	83	1
O=S(=O)(Cc1ccccc1)N1CCCCN2[C@@H](CO)[C@H](c3ccc(-c4ccc(F)cc4)cc3)[C@@H]2C1	-31	94	40
C[C@@H]1CN([C@@H](C)CO)C(=O)Cc2cc(NC(=O)Cn3cnnn3)ccc2O[C@H]1CN(C)Cc1ccc(C(=O)O)cc1	15	9	3
C[C@H](CO)N1C[C@H](C)[C@H](CN(C)Cc2ccccc2)OCCCC[C@H](C)Oc2ccc(NC(=O)c3ccncc3)cc2C1=O	16	72	-4
C[C@H](CO)N1C[C@H](C)[C@@H](CN(C)Cc2ccc3c(c2)OCO3)OCCCC[C@H](C)Oc2ccc(NC(=O)Nc3ccccc3)cc2C1=O	-17	38	9
O=C(Cc1ccccc1)N1CC(=O)N2[C@H](CO)[C@@H](c3ccc(-c4ccccc4)cc3)[C@@H]2C1	-31	x	8
